Measurements: PubChem BioAssay AID1347416 (National Center for Advancing Translational Sciences (NCATS), 2020)
Out of some 4,100 compounds screened, about 1,600 (39%) were called active. Not shown: some 25% with an inconclusive outcome. Calls come from the whole dose curve; as a rule, active = well fitted inhibition curve with a large enough effect; inconclusive = small, poorly fitted or top-dose-only effect; inactive = no such curve, though single readings can be large or run the other way. The list shows a part of the results.

Experiment: qHTS Validation assay for Inhibitors of Plasmodium falciparum Dd2 growth in vitro; note: nearly all actives have a fitted effect of over 70% in size
Conditions: P. falciparum Dd2 in RBCs, SYBR Green growth, 72 h; series mostly up to 28.7 µM
In short: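 P. falciparum Dd2-infected red blood cells (2.5% hematocrit, 0.3% parasitemia) grown 72 h at 37 °C under 5% O2 with compounds in a titration, 29 uM to 0.5 nM final. Growth read as SYBR Green-1 fluorescence after ~16 h lysis; artesunate 300 nM as positive control.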
Potency is the fitted concentration of half-maximal effect.

Potency, inactive:
O[C@H]1[C@H](NCc2ccc(-c3ccccc3)cc2)[C@H]2CO[C@H](O2)[C@@H]1Oc1ccccc1
Cn1c(-n2cccc2)c(-c2c(-c3ccc(F)cc3)[nH]c3c2c(=O)n(C)c(=O)n3C)c(=O)n(C)c1=O
Cc1ccc(C(=O)N2CCCCCCNC(=O)[C@@H]3CCC[C@@H]32)s1
CN(Cc1cccn1C)S(C)(=O)=O
O=C(c1ccc(C(F)(F)F)cc1)N1CCC2(CC1)C(=NC1CCCCC1)NC(=O)N2c1cc(F)cc(F)c1
Cc1cc(/C(N)=N/OC(=O)c2ccccc2Cl)no1
CC(C)(C)NC(=S)Nc1ccc(Nc2ccccc2)cc1
CCn1cc(C(=O)N2CCN(c3ccccc3)CC2)c(=O)c2cc(S(=O)(=O)N(C)C3CCCCC3)ccc21
COc1cccc(CN2CCC3(C2)NC(=O)c2ccccc2CO3)c1 (stereo not drawn)
Cc1nn(C)c2nc(-c3ccccn3)nc(N3CCC4(CC3)COC(=O)O4)c12
Cc1ccc2nc(-c3sc4nc(C)ccc4c3N)[nH]c2c1
CCNc1ncnc2sc3c(c12)CCN(Cc1ccc[nH]1)C3
Cc1cccc(C)c1NC(=O)CN1C(=O)NC(c2ccccc2Cl)C2=C1COC2=O (stereo not drawn)
CNC(=O)N1CCC(C2CCN(S(=O)(=O)c3cccc(C#N)c3)C2)CC1 (stereo not drawn)
CCOC(=O)Cn1c2c(c(=N)c3c1CCC3)CCCC2
COc1ccc(-c2cc3c(=O)n(CCNC(=O)c4cc(OC)cc(OC)c4)ccn3n2)cc1
CN(c1ccccc1)c1cc(=O)c2ccnc(-c3ccccc3O)c2o1
CCOc1ccc(-c2cc3c(=O)n(CCNC(=O)c4ccccc4)ccn3n2)cc1
CCOCCCn1c(=N)c(C(=O)NCc2cccnc2)cc2c(=O)n3ccccc3nc21
Cc1noc(C)c1COC(=O)/C=C/c1ccc(Cl)cc1
COc1cc(CN2Cc3ccccc3C2)ccc1OCC(O)CN1CCOCC1 (stereo not drawn)
O=C(c1ccc2nc[nH]c2c1)N1CCCC2(C1)Nc1cccnc1NC2=NC1CCCC1 (stereo not drawn)
Cc1noc(-c2cn(C3CCN(C(=O)Cc4ccc(OC(F)(F)F)cc4)CC3)nn2)n1
CCc1cccc(NC(=O)c2ccc3c(c2)N(C)C2CCCCN2C3=O)c1 (stereo not drawn)
CNC(=O)N1CCc2c(sc3ncnc(N(C)C)c23)C1
COc1ccc(C(=O)N[C@@H]2CCC[C@@H]2C(=O)NCCCN(C)C)cn1
Cc1ccccc1CNC(=O)CC1C(=O)NCCN1Cc1c(F)cccc1Cl (stereo not drawn)
COc1cc(NC(=O)Cn2c(N(C)Cc3ccccc3)nc(C)cc2=O)cc(OC)c1
CNC(=O)[C@@H]1C[C@H](Oc2ccccc2)CN1C(=O)c1cc2ccccc2[nH]1
CCOC(=O)c1c(S(=O)(=O)N2CCC(C(=O)Nc3ccc(F)cc3F)CC2)c(C)n(C)c1C
CCn1cc(S(=O)(=O)N2CCCOCCNC(=O)[C@@H]3CCC[C@@H]32)cn1
CC(=O)c1cccc(N(C(=O)Cn2nnc3ccccc32)C(C(=O)NCc2ccccc2)c2ccc(F)cc2)c1 (stereo not drawn)
COc1ccc(-c2ccc(SCc3ccccn3)nn2)cc1OC
O=C1CCN(C2CCCC2)CCCC(c2nc(-c3cccnc3)no2)CCN1 (stereo not drawn)
CC(C)c1noc(-c2cccn3c(CNC(=O)c4ccc(F)cc4Cl)nnc23)n1
CNC(=O)[C@@H](c1ccc(Cl)cc1)N1CCC[C@H]1C(=O)N1CC[C@@H](O)C1
CCOC(=O)c1cn(CC)c2c(ccc3ccccc32)c1=O
O=C(CC1CCCN(c2cnn(CC3CC3)c(=O)c2)C1)N1CCN(c2ccccn2)CC1 (stereo not drawn)
CCOc1ccc(-c2nonc2NC(=O)COc2c(C)cc(C)cc2C)cc1OCC
O=C(CCn1c(=O)c2cccn2c2cccnc21)NCc1cccc(Br)c1
CCc1cc(C(=O)c2ccccc2)c(N)s1

Potency, active:
CC(C)(C)n1nnnc1C(c1cccnc1)N(Cc1ccccc1)Cc1ccco1 (stereo not drawn) 5.31 µM
C=C(C)COc1ccc(-c2[nH]ncc2-c2ccc(OC)c(OC)c2)c(O)c1 6.68 µM
O=C(Nc1ccsc1C(=O)NC1CCCCC1)c1ccc(F)cc1 6.68 µM
CCn1cc(CN2CCCC(COc3ccccc3C(=O)N3CCCC3)C2)c2ccccc21 (stereo not drawn) 8.41 µM
COc1ccc(-n2c(/C=C(\C)O)nc(=O)c3c(C)cc(C)nc32)cc1 3.35 µM
O=C(CCC[C@H]1NC[C@@H]2C[C@H]1CN(Cc1ccccc1)C2)NCCCN1CCCc2ccccc21 10.6 µM
Oc1ccccc1CN1CCOC[C@H]1c1ncc(-c2ccc(C(F)(F)F)cc2)[nH]1 4.85 µM
O=C(CN1C2=NCCCN2c2ccccc21)c1ccc(Cl)cc1Cl 6.68 µM
O=C(c1ccc(C(F)(F)F)cc1)N1CCc2nc(C3CC3)nc(-c3ccc(Cl)cc3)c2CC1 13.3 µM
Cc1nc2ccc(NC(=O)c3cc(S(=O)(=O)N(C)c4ccccc4)ccc3Cl)cc2s1 0.842 µM
COC(=O)c1ccc(Nc2nnc(-c3ccc(C)c(S(=O)(=O)N4CCN(C)CC4)c3)c3ccccc23)cc1 8.41 µM
CCn1cc(CN2CC(Oc3ccc(-c4noc(-c5ccncc5)n4)cc3)C2)cn1 13.3 µM
COc1ccc(-c2cnc3[nH]cc(CC(=O)NCc4cccnc4)c3c2)cn1 6.85 µM
CCCSc1ccc([C@H]2N[C@@](Cc3ccccc3)(C(=O)OC)[C@H]3C(=O)N(CC)C(=O)[C@@H]23)cc1 5.31 µM
CCCn1cc(SCC(=O)NCc2ccco2)c2ccccc21 8.41 µM
Cc1nn(-c2ccc(C(C)C)cc2)c(C)c1[C@@H]1C=C[C@@H](NCc2ccccc2)C1 21.7 µM
Cn1c2ccc(F)cc2c2nnc(SCCN3CCCCC3)nc21 15 µM
Cc1nn2c(c1-c1ccccc1[S+](C)(=O)[O-])N(Cc1ccc(C(=O)O)s1)CCC2 7.69 µM
COc1cc(C2Nc3ccc4ccccc4c3C3=C2C(=O)CC(C)(C)C3)ccc1OC(C)C(=O)O (stereo not drawn) 6.68 µM
CN(C)Cc1cc(C[C@@H]2C[C@H](NCc3ccccc3O)C2(C)C)no1 17.2 µM
c1ccc2c(c1)CNC1(CCN(Cc3cccc4ccccc34)CC1)CO2 7.5 µM
Cc1ccc(C(=O)Nc2cccc(NC(=O)c3ccc(C)c([N+](=O)[O-])c3)n2)cc1[N+](=O)[O-] 15 µM
COc1ccc(CC(=O)N2CCC(Oc3ncccc3C(=O)N3CCCCC3)C2)cc1 (stereo not drawn) 9.44 µM
COc1ccccc1CNC(=O)[C@@H](C)C1CC[C@@]2(C)CC[C@H](NC(=O)c3cncnc3)[C@@H](C)[C@@H]2[C@H]1O (stereo partly drawn) 2.37 µM
COc1ccc(S(=O)(=O)N2CCN(C(=S)NC3CCCCC3)CC2)cc1 6.68 µM
OC(c1ccc(Cl)cc1)C(CN1CCOCC1)c1ccccc1 (stereo not drawn) 2.99 µM
CC(=O)Oc1ccc2ccccc2c1C(NC(=O)C(C)C)c1cccc([N+](=O)[O-])c1 (stereo not drawn) 16.8 µM
COc1ccc(C2=CC(c3ccc(F)cc3)n3ncc(C(=O)Nc4ccc(C)cc4)c3N2)cc1 (stereo not drawn) 2.37 µM
CCOC(=O)c1ccccc1NC(=O)c1cn(CC(C)C)c(=O)c2cc(OC)c(OC)cc12 8.41 µM
CCCN(CCC)CCNC(=O)c1cc2c(-c3ccc(Cl)cc3)nn(C)c2s1 0.596 µM
Cc1ccc(NC(=O)Cn2c(-c3ccccc3)nc(C)c(CCO)c2=O)cc1Cl 10.6 µM
Cc1cccnc1Nc1nc(-c2ccccn2)cs1 0.473 µM
CCN(CC)CC(O)COc1ccccc1C(=O)CCc1ccccc1 (stereo not drawn) 1.5 µM
O=C1C2=C(Nc3ccccc3SC2c2c(F)cccc2Cl)c2ccccc21 (stereo not drawn) 9.44 µM
N=c1ccn(Cc2ccc(Cl)c(Cl)c2)cc1 6.68 µM
CCCC(=O)NC(c1ccccc1)c1ccc2cccnc2c1O (stereo not drawn) 6.68 µM
CCOC(=O)c1c(C)[nH]c(C(=O)CSc2nnc(C3CC3)n2N)c1C 1.5 µM
COc1cccc(Nc2ccc3c(n2)C(C)(C(=O)NC2CCC2)CN(C)C3)c1 (stereo not drawn) 15.3 µM
Cc1ccc(C)c(NC2=C(c3ccc(C(F)(F)F)cc3)C(=O)c3ccccc32)c1 4.73 µM
Cc1cnc(CC2CCN(S(=O)(=O)c3ccccc3)CC2)n1Cc1ccccc1 5.31 µM
N#CC(=C1CCCC1)c1nc(-c2ccccc2O)cs1 9.44 µM
CCOc1ccc(NC(=O)c2nnn3cc(C)[nH]c(=O)c23)cc1 10.6 µM
CCN(CC)c1ccc(NC(=O)COc2ccccc2C#N)cc1S(=O)(=O)Nc1ccccc1OC 7.5 µM
COc1ccc(Nc2c(-c3cc(Br)ccc3O)nc3ncccn23)cc1OC 4.73 µM
COc1cc(O)c(C(CCN2CCN(c3ccccc3)CC2)c2ccc3c(c2)OCO3)c(OC)c1 (stereo not drawn) 0.842 µM
CCOC(=O)C1(Cc2ccc(Cl)cc2)CCN(Cc2ccc(OC)cc2O)CC1 0.188 µM
CCC1=C(C(=O)OC)C(c2cccc(F)c2)N2C(CC(=O)NCCc3cccs3)=CSC2=N1 (stereo not drawn) 9.44 µM
O=C(c1ccco1)c1cn(CCOc2ccc(F)cc2)c2ccccc12 6.68 µM
O=C(NCCc1c[nH]c2ccccc12)[C@@H]1C[C@H]2C(=O)NCCCCCCN(C(=O)c3ccco3)[C@H]2C1 10.6 µM
COc1cc(C#Cc2c(-c3cncn3C)n(C)c3ccc(-c4ccc5[nH]ccc5c4)cc23)cc(OC)c1 2.37 µM
CCCn1c(=N)c(C(=O)NC2CCCC2)cc2c(=O)n3cccc(C)c3nc21 5.96 µM
CC1(c2ccccc2)O[C@@H]2C[C@H]3[C@@H]4CCC5=CC(=O)C=C[C@]5(C)[C@@]4(F)[C@@H](O)C[C@]3(C)[C@]2(C(=O)CO)O1 (stereo partly drawn) 4.73 µM
